The list is not random: actives were taken first. Their share in the collection is about 2.8%.
HEK293 viab: reduces viability of HEK-293 SNCA reporter cells; HEK-293-SNCA-luc viability, GF-AFC fluorescence, 24 h; AID 1671193; hit rate 0.12% among 150,000; Potency, µM (series often up to 57.1 µM), usual class: cytotoxic; also: nearly all actives have a fitted effect of over 30% in size
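HEK-293-SNCA-luc cells (1500/well) plated 24 h, then exposed 24 h to a dilution series; GF-AFC added 30 min at 37C, fluorescence 405/540 nm; normalised to medium-only and DMSO wells, Hill fit.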
SNCA expr inhib: SNCA gene expression inhibition; hit rate 0.17% among 140,000; Potency, µM (highest dose often 57.2 µM), actives largely listed as inhibitors; HEK-293 SNCA-luciferase knock-in, luminescence, 24 h; also: nearly all actives have a fitted effect of over 45% in size
IP6K1 inh: inhibitors of human IP6K1 | IP6K1 kinase, ADP-Glo luminescence, 2 h; stronger effect = lower value | activity change, % (series mostly up to about 58 µM) | hit rate 0.81% among 140,000; in the data active = activity change below about -25%
Target sequence (Q92551 whole entry, looked up): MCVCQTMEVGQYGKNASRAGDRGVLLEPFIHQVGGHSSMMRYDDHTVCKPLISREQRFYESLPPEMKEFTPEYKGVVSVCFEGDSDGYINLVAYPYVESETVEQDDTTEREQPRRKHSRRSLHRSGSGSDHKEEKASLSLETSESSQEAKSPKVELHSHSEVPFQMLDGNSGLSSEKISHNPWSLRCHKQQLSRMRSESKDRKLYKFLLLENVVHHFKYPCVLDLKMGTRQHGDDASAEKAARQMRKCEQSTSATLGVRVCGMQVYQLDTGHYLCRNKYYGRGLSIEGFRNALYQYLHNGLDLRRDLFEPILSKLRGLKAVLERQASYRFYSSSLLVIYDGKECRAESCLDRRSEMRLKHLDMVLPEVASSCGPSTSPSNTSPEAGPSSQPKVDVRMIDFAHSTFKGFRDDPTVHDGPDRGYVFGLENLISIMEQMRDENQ
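ADP-Glo luminescence measures ADP made by human IP6K1 during a 2 h RT reaction with ATP/IP6 (mix at 1.3 mM/130 uM); top library doses 57.5 and 19.1 uM final.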
KDM5B inh: blocks human KDM5B histone demethylase activity | Q9UGL1 | AID 1347165 | Potency, µM (doses to about 57.7 µM), usual class: inhibitors | hit rate 2.6% among 220,000 | KDM5B demethylase, FDH-coupled NADH fluorescence (FDH is formaldehyde dehydrogenase); also: nearly all actives have a fitted effect of over 70% in size
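Here, H3K4me3 peptide (12.5 µM in substrate mix) is demethylated by KDM5BΔAP, 200 nM final, after 10 min compound exposure. Formaldehyde product is coupled through FDH (0.25 U/mL in mix) to NADH fluorescence; 30-min ΔRFU feeds dose-response curves.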
IP6K1 inh cnf: human IP6K1 inhibition, confirmatory; shares compounds with IP6K1 inh; recombinant IP6K1 kinase, ADP-Glo luminescence, 2 h; Potency, µM (series often up to 49 µM), actives largely listed as inhibitors; hit rate 13% among 1,200; AID 1645852; also: nearly all actives have a fitted effect of over 65% in size
Numbers stand for hits; . = inactive; ? = inconclusive; / = no result shown; ! = not active in a repeat; [ ] = dose if it differs, or a comment. Unless noted, calls follow the shape of the dose curve; as a rule, active = well fitted curve in the direction sought with a large enough effect; inconclusive = small, poorly fitted or top-dose-only effect, or another doubt; inactive = no such curve, though single readings can be large; an effect the other way counts as inactive or inconclusive.

SMILES	HEK293 viab	SNCA expr inhib	IP6K1 inh	KDM5B inh	IP6K1 inh cnf
CCc1ccc(-c2nc3cc(NC(=O)c4ccc([N+](=O)[O-])o4)ccc3o2)cc1	/	/	/	.	/
COc1ccc(-c2nc(SC(C)C(=O)NC(C)(C)C)n[nH]2)c(OC)c1 (stereo not drawn)	/	/	/	.	/
NC(=O)c1cccc(-c2cc(Nc3ccc(OC(F)(F)F)cc3)ncn2)c1	.	.	-25	/	?
COCCN1Cc2ccc(Nc3ccc(OC)cc3)nc2C(C)(C(=O)NC(C)C)C1 (stereo not drawn)	.	.	.	.	/
Cc1cc(C)cc(C(=O)Nc2cccc(-c3nn4cnnc4s3)c2)c1	/	/	/	.	/
Cn1cc(CNc2ccc(-c3nc(-c4cccc(C(F)(F)F)c4)no3)cn2)cn1	.	.	-33	?	?
O=C(NCCc1ccccc1)C1CC(=O)N(c2n[nH]c3cccc(F)c23)C1 (stereo not drawn)	.	.	.	.	/
CCOC(=O)c1cccc(NC(=O)c2oc3c(c2C)-c2nn(CC)cc2CC3)c1	.	.	-28	?	?
Nc1cccc(-c2ccc(N3CCCCC3)nn2)c1	.	1.78µM	-26.6	.	?
O=C(NCc1ccc(Cl)nc1)c1ccn2nccc2c1	.	.	.	.	/
Cc1ccccc1CC1(CO)CCCN(c2ccc(-c3nccn3C)nn2)C1 (stereo not drawn)	?	?	.	?	/
O=C(Nc1cccnc1)c1cc(-c2ccncc2)nc2ccccc12	/	/	/	.	/
CNC(=O)c1ccc2c(c1)n(Cc1ccc(OC)cc1)c(=O)c1ccnn12	.	.	.	.	/
CC(=O)Nc1cccc(-c2cnc3n[nH]c(-c4sccc4C)c3n2)c1	?	.	.	.	/
O=C(Nc1ccc(F)cc1)c1c[nH]c2cccnc12	?	.	.	.	/
CC(=O)N1CCCC(c2nn(-c3ccccn3)c(=O)[nH]2)C1 (stereo not drawn)	.	.	-25	/	.
Cc1nnc(-c2cc(-c3cccc(F)c3)ccn2)n1Cc1ccccc1	.	.	.	.	/
COCCCNC(=O)CSc1cc(C)ccc1C	/	/	/	.	/
COc1cc(OC)c(NC(=O)C2=C(C)C(=O)OC23CCCCCC3)cc1Cl	.	.	-100	.	.
Cc1cccc(OCCc2noc(C3CCCN(C(=O)c4ccoc4)C3)n2)c1 (stereo not drawn)	.	.	.	/	/
Cc1cccc(Oc2nc3c(c(=O)n(C)c(=O)n3C)n2C)c1	.	.	-27	.[11.5 µM]	.
CC(C)C(=O)N1c2ncnn2C2(CCCCC2)[C@@H]2CCCC[C@@H]21	.	.	-30	?	.
O=C(O)c1ccc(-c2ncc3cnc(-c4cccc(F)c4)cn23)cc1	.	.	-29.7	35.5µM	?
COc1cc2ccccc2cc1C(=O)Nc1ccc2oc(-c3cccc(C)c3)nc2c1	.	.	-27.6	?	.
COC(=O)[C@@H]1Cc2c([nH]c3ccccc23)[C@H]2C[C@@H](NCc3cccnc3)C[C@@H](c3ccc(F)cc3)N21	.	.	.	?	/
SMILES	HEK293 viab	SNCA expr inhib	IP6K1 inh	KDM5B inh	IP6K1 inh cnf
O=C(O)CSc1cc(NS(=O)(=O)c2ccc(Br)cc2)c2ccccc2c1O	?	/	-76	/	?
Cc1ccc(C(=O)N2CCC(Cc3nc(C(C)C)no3)CC2)cc1C	.	?	-27.1	.	.
Cn1c2c(c3cc(F)ccc31)CN(C(=O)Nc1ccccc1)CC2	.	.	.	?	/
COc1ccc(OCCOC(=O)Cc2coc3cc4c(cc23)CCC4)cc1	/	/	/	.	/
Cc1ccc(O)c(N=Nc2ccccc2)n1	.	?	/	/	7.3µM
Cc1ccc(-n2ncc(C(=O)NCc3cccs3)c2C2CCN(C(=O)OC(C)(C)C)CC2)c(C)c1	.	?	-33	?	.
Cc1ccccc1-c1ncc2c(n1)OCCN(c1ccccc1)C2=O	.	.	.	.	/
Cn1cnnc1-c1ccc(NS(=O)(=O)c2ccc3c(c2)CCC3)cc1	/	/	/	.	/
O=C(N[C@@H]1CCOC[C@H]1Oc1cccc(F)c1)c1cnc2ccccn2c1=O	.	.	-42.4	35.5µM	.
O=C(CCc1cc(Cl)no1)N(CCS(=O)(=O)N1CCOCC1)Cc1ccccn1	/	/	/	.	/
Cn1cccc1C(=O)N[C@@H]1CN(c2ncccn2)C[C@H]1CO	.	.	.	?	/
Cc1ccc(CNC(=O)c2ccccc2NC(=O)Cn2cnc3c2c(=O)n(C)c(=O)n3C)cc1	/	/	/	.	/
CN(C)c1ccc(C2CC(c3c(O)n(C4CCCCC4)c(=O)[nH]c3=O)=Nc3ccccc3S2)cc1 (stereo not drawn)	.	.	-32	?	.
COc1ccccc1-c1cccc(CN2CCCC(C(=O)NCc3cccc(C(F)(F)F)c3)C2)c1 (stereo not drawn)	.	?	.	/	/
C=C(Cl)COC(=O)c1ccc2[nH]c(C)c(C)c2c1	/	/	/	.	/
C=CCNC(=S)Nc1ccc(Cl)cc1Cl	/	/	/	.	/
Cc1ccc(NS(=O)(=O)c2ccc3[nH]c4c(c3c2)CCCC4)cc1N(C)C	.	?	-27	?	.
COc1cccc(-c2cc(C(=O)NCC#N)c3cnn(C)c3n2)c1	/	/	.	/	/
Cc1cccc(/C=N/NC(=O)c2cccs2)c1	/	/	/	.	/
CC(C)c1ccc(OCc2cc(=O)n3c(-c4ccccc4)csc3n2)cc1	.	.	-30.7	?	.
Cc1ccc(NC(=O)c2cc(S(=O)(=O)N3CCCc4ccccc43)ccc2F)cc1F	.	.	-29	.	.
CC1=C(C(=O)OC(C)C)C(c2cccc([N+](=O)[O-])c2)C(C(=O)OC2CN(C(c3ccccc3)c3ccccc3)C2)=C(N)N1 (stereo not drawn)	.	.	.	/	.
CN(c1cc(=O)c2ccnc(Nc3ccc(F)c(Cl)c3)c2o1)C1CCOCC1	.	.	-25.1	28.2µM	.
CN(C)c1ccc(C(=C2C=CC(=[N+](C)C)C=C2)c2ccccc2)cc1	.	?	-42	/	15µM
O=C1NCCN2CC3(CCN(C(=O)Nc4ccccc4F)CC3)CC12 (stereo not drawn)	.	.	.	?	/
SMILES	HEK293 viab	SNCA expr inhib	IP6K1 inh	KDM5B inh	IP6K1 inh cnf
Cc1cc(N2CCNC(c3ccccc3)C2)n2nc(C)c(C)c2n1 (stereo not drawn)	?	.	.	.	/
CCOc1ccc(/C=C(\C#N)C(=O)Nc2sc3c(c2C(=O)OC)C(C(=O)OC)CC3)cc1OC (stereo not drawn)	.	.	-29	?	2.9µM
CCCSCCCNC(=O)C1CCN(c2nc3ccccc3nc2C(F)(F)F)CC1	.	.	-29	.	.
Nc1nc(N)c(S(=O)(=O)c2ccccc2)c(Nc2ccc(Br)cc2)n1	.	.	-36	.	?
CCc1noc(Cc2c(C)nn(-c3ccccc3)c2C)n1	.	.	-28.1	.	.
CC(OC(=O)c1ccc2ccccc2n1)C(=O)NC1(C#N)CCCCC1 (stereo not drawn)	/	/	/	.	/
COc1cc(S(=O)(=O)N2CCc3c(nc[nH]c3=O)C2)c(OC)cc1C	.	.	-30.2	.	.
CCCC(=O)OCOC(=O)C1=C(C)NC(C)=C(C(=O)OC)C1c1cccc(Cl)c1Cl (stereo not drawn)	.	.	.	/	.
CCOc1ccc(C2c3c(oc4ccccc4c3=O)C(=O)N2c2nnc(C)s2)cc1OC (stereo not drawn)	.	.	-36.6	.[11.5 µM]	.
Cc1ccc(-c2nn(CCC(=O)NN3CCOCC3)c(=O)c3ccccc23)cc1	/	/	/	.	/
O=C(Nc1ncc([N+](=O)[O-])s1)c1ccccc1O	?	/	-31	/	?
